We go through 92 molecules from PubChem BioAssay AID488896 (Broad Institute, 2010).

The structures appear in SMILES notation. Among all 320,000 compounds or so, about 3,100 (0.97%) were called active. The sample holds actives, similar compounds and a random draw of the others, so the mix is not that of the screen. Values without a mark were called inactive.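 Rule for the calls: active = mean replicate inhibition of at least 70% and a set share of replicates each scoring 70 or more; inconclusive = meets just one of the two criteria; inactive = fails both criteria.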

Sequence of Scavenger receptor class B member 1 (Mus musculus) (Q61009 whole entry, looked up): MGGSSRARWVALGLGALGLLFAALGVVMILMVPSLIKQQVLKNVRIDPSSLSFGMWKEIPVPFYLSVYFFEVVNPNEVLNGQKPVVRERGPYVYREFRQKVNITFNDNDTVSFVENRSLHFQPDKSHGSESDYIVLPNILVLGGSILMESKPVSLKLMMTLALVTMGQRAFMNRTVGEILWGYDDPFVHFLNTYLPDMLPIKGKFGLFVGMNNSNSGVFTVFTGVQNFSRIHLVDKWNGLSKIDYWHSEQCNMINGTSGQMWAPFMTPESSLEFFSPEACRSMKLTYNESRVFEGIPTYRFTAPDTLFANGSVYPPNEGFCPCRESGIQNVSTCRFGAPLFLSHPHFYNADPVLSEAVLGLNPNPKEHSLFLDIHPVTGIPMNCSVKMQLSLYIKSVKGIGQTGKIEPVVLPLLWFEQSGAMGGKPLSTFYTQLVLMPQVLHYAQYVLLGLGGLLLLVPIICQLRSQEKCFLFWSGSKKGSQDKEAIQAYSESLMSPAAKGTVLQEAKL

The test concerns the target Scavenger receptor class B member 1 (Mus musculus) (UniProt Q61009). Description: mouse SR-BI DiI-HDL uptake blockers – ldlA[mSR-BI] cells, fluorescence, single point, primary screen (AID 488896).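 Note: 0% = median of neutral control wells and 100% = median of positive control wells.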 As to conditions: ldlA[mSR-BI] CHO cells, 3 h, at 12.5 µM, active compounds read high.
Turning to `NC(=O)C1(N2CCCC2)CCN(Cc2ccccc2)CC1`, the inhibition was -9.32%. For `COc1ccc(/C=C/C(=O)OCC(=O)N2CCN(S(=O)(=O)c3ccc(C)cc3C)CC2)cc1OC` the value was 71.9% (active); for `CCOc1ccc(/C=C(/C#N)c2nnc(N3CCOCC3)n2-c2ccccc2)cc1OC`, -9.11%; for `NC(=O)C1(Nc2ccc(-c3ccccc3)cc2)CCCC1`, 1.01%. For `O=C(c1cccnc1)N(Cc1ccccc1)C(=O)c1cccnc1` the value was -2.46%; for `COc1ccc(/C=N/NC(=O)c2cc(-c3cccc(C)c3)nc3ccccc23)cc1O`, 66.3%; for `COc1ccc2sc(-c3ccc(N(C)C)cc3)c(C#CCO)c2c1`, 99.4% (active). For `CCOC(=O)C1(O)CC(C)=NN1C(=O)c1cccc(Br)c1` (configuration not stated) the value was 5.6%; for `O=C(NCCCN1CCOCC1)c1ccc(N2CCCC2)c([N+](=O)[O-])c1`, -14.3%; for `CCOc1ccc(-n2c(O)c(/C=N/Nc3nc(C)cc(C)n3)c3ccccc3c2=O)cc1`, 34.2%. On to `C[C@@H]1ON(C)[C@H]2C[C@H]3c4cc(N5CCN(C)CC5)ccc4CCN3C(=O)[C@@H]12`, for which the inhibition was -19.4%.

As for `COc1ccc(C(=O)Nc2nc(-c3ccc(OC)cc3)c(-c3ccc([N+](=O)[O-])cc3)s2)cc1`, the inhibition was 32.2%. With `NC(=O)c1ncn([C@@H]2O[C@H](CNCc3cnc(N4CCOCC4)s3)[C@@H](O)[C@H]2O)n1`, the inhibition is 12%. Take `CCCOC(=O)c1[nH]c2c(c1C)C(=O)CC(c1cccs1)C2` (configuration not stated): the inhibition was 59.1%. For `N#CCc1c[nH]c2ccc([N+](=O)[O-])cc12` the value was -13.4%; for `O=C1C=C(NS(=O)(=O)c2ccccc2)C(=O)c2ccccc21`, -17.2%; for `Cn1c(=S)sc2ccc3ccccc3c21`, 5.87%. For `CCOC(=O)/C(=C\c1ccc([N+](=O)[O-])cc1)C(=O)c1cc(C(C)=O)c(Nc2ccccc2)s1` the value was 80.9% (active). In the case of `Cc1ccccc1OCC(=O)Nc1ccc(S(=O)(=O)N2CCOCC2)cc1`, the inhibition was -12.4%. For `C=CC(=O)Nc1ccc(Nc2ccnc(Nc3ccc(N4CCN(C)CC4)cc3)n2)cc1` the value was 5.16%; for `N#C/C(=C\c1ccccc1C(F)(F)F)C(=O)Nc1ccccc1F`, -32.2%.

Consider `CC(C)CN(C(=O)COC(=O)c1ccc2ccccc2c1)c1c(N)n(Cc2ccccc2)c(=O)[nH]c1=O`, for which the inhibition was 27.1%.

Take `COc1ccc(/C=N/NC(=O)CNC(=O)c2ccc(S(=O)(=O)N3CCCC3)cc2)c(OC)c1`: the inhibition was 84.2% (active).

Consider `COc1ccc(NC(=O)c2cc(-c3cc(OC)c(OC)c(OC)c3)nc3ccccc23)c(OC)c1`, for which the inhibition is 78.3% (active).

Regarding `Cn1cc(C(=O)c2ccc(Cl)cc2Cl)cc1C(=O)NN`, the inhibition is 25.2%. Take `O=C(OC12CC3CC(CC(C3)C1)C2)c1ccc(NCc2cc(O)ccc2O)cc1`: the inhibition was 5.77%. For `COc1ccc(S(=O)(=O)N2CCCCC2)cc1NC(=O)c1cc([N+](=O)[O-])ccc1N1CCOCC1` the value was 23.2%; for `NC(CSC1(c2ccccc2)c2ccccc2-c2ccccc21)C(=O)O` (configuration not stated), -5.45%. For `Cc1cccc(NC(=O)c2sc3nc4c(c(-c5ccco5)c3c2N)CCC4)c1` the value was 77.8% (active); for `CCN(CC)S(=O)(=O)c1cccc(NC(=O)c2ccc(S(=O)(=O)N3CCCC3)cc2)c1`, 41.2%; for `CCC1([N+](=O)[O-])COC(c2ccc(C(C)C)cc2)OC1` (configuration not stated), -13.9%. Regarding `O=C(Nc1cccc(S(=O)(=O)Nc2ccc(Cl)cc2)c1)c1ccc2c(c1)OCCO2`, the inhibition is 70.2% (active). For `COc1cc(OC)c(C(=O)NNC(=O)c2ccc(NS(=O)(=O)c3cccs3)cc2)cc1OC` the value was -10.6%.

Regarding `COc1cc2[nH]c(O)c(C=O)c2cc1OC`, the inhibition is -52%. For `COc1cccc2oc(CCc3ccccc3)cc(=O)c12` the value was -4.54%. For `O=C(CCC(=O)N1CCN(S(=O)(=O)c2ccc(Cl)cc2)CC1)NCc1cccc(C(F)(F)F)c1` the value was -6.5%; for `C/C(CC(=O)NC(C)c1ccccc1)=N\NC(N)=S` (configuration not stated), 86.3% (active). For `CCOc1ccc(N/C=C/C(=O)c2ccccc2)cc1` the value was -1.21%; for `CC(C)(C)OC(=O)N1CCC(C(=O)Nc2cccc(C(=O)NCCc3ccccc3)c2)CC1`, 52.6%; for `CCOc1ccc(NC(=O)c2ccc(NC(=O)COC(=O)c3ccc(NC(=O)CC#N)cc3)cc2)cc1`, 57.5%. In the case of `CCC(=O)c1ccc(OCC(=O)Nc2ccc(N3CCCCC3)cc2)cc1`, the inhibition was 35.5%.

Consider `COc1ccccc1NC(=O)c1cc(Cl)nc2ccccc12`, for which the inhibition is 66.5%. For `CCc1c(Nc2ccccc2Cl)nc(N)[nH]c1=O` the value was -15.3%; for `Cc1cc(NC(=O)c2cc3ccccc3o2)no1`, -18.7%. Take `CCCC(=O)Nc1ccc(Cl)c(NC(=O)c2ccc(Br)o2)c1`: the inhibition was 70.8% (active).

For `COc1ccc(/C=N/Nc2cc(N3CCOCC3)nc(C)n2)c(OC)c1`, the inhibition is 52.8%. For `COc1ccc(OC)c(Cc2cnc3nc(N)nc(N)c3c2C)c1` the value was 25.9%.

For `Cc1c[n+]([O-])ccc1[N+](=O)[O-]`, the inhibition is 4.11%.

As to `CC(=O)Oc1ccc(OC(C)=O)c2c1C1C=CC2CC1`, the inhibition is -21.7%. For `O=[N+]([O-])c1ccc(N=NNc2ccc([N+](=O)[O-])cc2)cc1` the value was -5.77%; for `O=C(CNC(=O)c1cccnc1)N/N=C/c1cccnc1`, -11%; for `Cc1ccccc1OCC(=O)Nc1ccc2c(c1)ncn2C`, 9.34%. For the molecule `COc1ccc(N=C2C=CC(=O)O2)cc1`, the inhibition is -24.8%. In the case of `C[n+]1cccc(C(=O)O)c1`, the inhibition is -14.9%. Consider `CC1CCCN(C(=O)Cn2c(=O)oc3cc(S(=O)(=O)N4CCCCC4C)ccc32)C1` (configuration not stated), for which the inhibition was -29.3%. For `CCOC(=O)C/C(C)=N\Nc1ccc([N+](=O)[O-])cc1[N+](=O)[O-]` the value was -9.86%; for `CCCCCCCCNS(=O)(=O)CCNC1CCCCC1`, -5.35%. For `Nc1cccc(-c2cc(-c3ccccc3)nc(-c3cccc(N)c3)n2)c1` the value was 102% (active).

With `O=C(O)C(=Cc1ccccc1[N+](=O)[O-])c1ccccc1`, the inhibition was 0.653%. For `NS(=O)(=O)c1cccc(NC(=O)CSc2nc3ccccc3n2-c2ccccc2)c1` the value was 23.7%; for `CN1CCN(c2ccc(S(=O)(=O)Nc3ccccc3)cc2[N+](=O)[O-])CC1`, -5.63%; for `COc1ccc(-c2nn(-c3ccccc3)cc2C(=O)Nc2nccs2)cc1OC`, 74.4% (active).

For `O=c1[nH]c(=S)[nH]c(O)c1/C=C1\C=Nc2ccccc21`, the inhibition is -12.1%. Regarding `CCCN(C(=O)COC(=O)CNS(=O)(=O)c1ccc(NC(C)=O)cc1)C1CCS(=O)(=O)C1` (configuration not stated), the inhibition is -1.04%.

`CC(C)=CCc1ccc(O)c(=O)cc1C(C)C`: the inhibition was 12.4%. For `C=C(C)CNc1cc(S(=O)(=O)N2CCOCC2)ccc1Oc1ccccc1` the value was 10.5%; for `CCOc1ccc(NC(=O)N2CCN(CC)CC2)cc1`, -5.71%. For `Cc1nc(Cl)cc(N/N=C/c2ccccc2)n1` the value was 15.7%; for `CCCCC(=O)Nc1nc(C)c(-c2csc(Nc3ccc(Cl)cc3)n2)s1`, 103% (active); for `O=C(CSc1nnc(N2CCOCC2)n1-c1cccc(F)c1)N1CCN(c2ccccn2)CC1`, 0.884%.

Turning to `COc1ccc(OC)c(-c2csc(NC(=O)C3=NNC(=O)CC3)n2)c1`, the inhibition is 74.1% (active). Turning to `O=C(O)/C=C\C(=O)Nc1ccc(OCc2ccccc2)cc1`, the inhibition is -11.2%. For `O=C1c2ccccc2C(=O)C1C(=O)C1CC1` the value was -19.4%; for `Cc1cc(OCCCC(=O)Nc2cc(S(=O)(=O)N3CCOCC3)ccc2N2CCOCC2)ccc1Cl`, 17.2%. For `O=C(Nc1cccc(S(=O)(=O)N2CCCCC2)c1)c1ccc2c(c1)OCO2` the value was 8.54%; for `COc1ccc2nc(Nc3nc(-c4ccncc4)cs3)sc2c1`, 80.2% (active); for `FC(F)(F)c1ccc(-c2cccc3c2C2CC3CCN2Cc2ccccc2)cc1` (configuration not stated), -20.1%.

For the molecule `COc1ccc(C(=O)NC(=S)Nc2ccccc2N2CCN(S(C)(=O)=O)CC2)cc1OC`, the inhibition was 74.4% (active). For the molecule `Cc1ccc(SCc2c(C(=O)N/N=C/C3CC=CCC3)nnn2-c2nonc2N)cc1` (configuration not stated), the inhibition is -16.5%.

For the molecule `CSCCC(NC(=O)COc1ccccc1)C(=O)OCc1ccc(Cl)cc1` (configuration not stated), the inhibition was -22.7%. For `N#C/C(=C\C1=C(N2CCOCC2)C(=C\c2ccccc2)/CC1)C(=O)Nc1ccccc1F` the value was 83.9% (active); for `Cc1ccc(NC(=O)c2ccc(S(=O)(=O)NCC3CCCO3)cc2)cc1C` (configuration not stated), 51.6%. For `CCOc1ccc(S(=O)(=O)N2CCN(C(=O)c3oc4ccccc4c3C)CC2)cc1` the value was -15.2%. Turning to `O=C1C[C@@H]2c3c(cccc3CN1Cc1ccccc1)C[C@@H](O)[C@H]2O`, the inhibition is -2.09%. Turning to `O=C(N/N=C/c1cccnc1)c1cc2ccccc2cc1O`, the inhibition is 25.7%. For `CCOC(=O)N(Cc1ccccc1)C1CC1` the value was 1.61%; for `CCOc1cc(NC(=O)c2ccco2)c(OCC)cc1NC(=O)COc1ccccc1`, 80.9% (active). For `COc1ccc(-c2nnn(CC(=O)N(CCO)C(C(=O)NC3CCCC3)c3ccc(F)cc3)n2)cc1` (configuration not stated) the value was 10.5%; for `CCOc1cc(C=NNC(=O)CCCC(=O)NN=Cc2ccc(O)c(OCC)c2)ccc1O`, 7.36%. For `Cc1nn(-c2ccc(F)cc2)c(Cl)c1/C=C(/CCC(=O)O)c1nc2ccccc2s1` the value was -16%; for `O=C(Nc1cccc(Br)c1)C1CC(=O)N(C2CCCC2)C1` (configuration not stated), -9.43%; for `Cc1ccc(-n2c(SCC(=O)Nc3ncc(Cl)cc3Cl)nc3ccccc32)cc1`, 78.1% (active).

What is called inhibition is the drop in the measured response relative to a control, in per cent.
